# Assay results from PubChem BioAssay (NCATS).
# Results filed as inconclusive are left out. Where a call stands in place of a potency, no number is given. A number with no mark means an inactive call. Activity calls are given as the source filed them. Unless noted, calls follow the shape of the dose curve; as a rule, active = well fitted curve in the direction sought with a large enough effect; inconclusive = small, poorly fitted or top-dose-only effect, or another doubt; inactive = no such curve, though single readings can be large; an effect the other way counts as inactive or inconclusive.
# Tests used:
# [1] = molecular target: Rap guanine nucleotide exchange factor 3 (Homo sapiens) (UniProt O95398); test: Confirmatory qHTS for antagonist of cAMP-regulated guanine nucleotide exchange factor 3 (EPAC1) (AID 1645880); details: EPAC1 Rap1B-BODIPY-GDP exchange, fluorescence; activity, negative = inhibition: at 115 µM (top of the series); also: nearly all actives have a fitted effect of over 55% in size; also: potency is read from the fitted curve at half-maximal effect
# Sequence of Rap guanine nucleotide exchange factor 3 (Homo sapiens) (O95398 whole entry, looked up): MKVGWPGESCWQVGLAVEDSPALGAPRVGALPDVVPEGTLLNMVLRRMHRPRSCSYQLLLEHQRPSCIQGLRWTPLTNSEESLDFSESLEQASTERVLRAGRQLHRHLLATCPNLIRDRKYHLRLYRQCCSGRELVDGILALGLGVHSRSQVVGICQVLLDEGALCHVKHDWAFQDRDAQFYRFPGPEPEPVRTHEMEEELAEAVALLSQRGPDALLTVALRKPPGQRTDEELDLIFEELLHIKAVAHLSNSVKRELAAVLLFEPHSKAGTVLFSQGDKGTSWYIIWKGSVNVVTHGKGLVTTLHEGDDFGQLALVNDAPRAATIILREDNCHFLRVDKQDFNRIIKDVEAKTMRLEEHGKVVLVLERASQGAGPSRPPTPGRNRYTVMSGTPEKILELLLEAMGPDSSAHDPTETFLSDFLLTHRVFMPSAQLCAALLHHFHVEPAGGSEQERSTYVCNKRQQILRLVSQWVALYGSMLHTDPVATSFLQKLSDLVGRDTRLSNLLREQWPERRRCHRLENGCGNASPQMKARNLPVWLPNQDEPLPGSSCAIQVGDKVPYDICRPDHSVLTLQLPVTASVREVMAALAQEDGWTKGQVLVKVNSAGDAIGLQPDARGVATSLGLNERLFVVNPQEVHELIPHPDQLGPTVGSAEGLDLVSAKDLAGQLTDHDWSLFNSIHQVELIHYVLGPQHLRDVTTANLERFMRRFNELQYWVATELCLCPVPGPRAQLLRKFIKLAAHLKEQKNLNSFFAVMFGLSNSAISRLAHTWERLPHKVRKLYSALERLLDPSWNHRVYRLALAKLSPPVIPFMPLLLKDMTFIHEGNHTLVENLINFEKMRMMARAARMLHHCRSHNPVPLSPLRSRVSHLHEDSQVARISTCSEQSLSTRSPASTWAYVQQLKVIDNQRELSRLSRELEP
# Outline: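 Released BODIPY-GDP fluoresces less than Rap1-bound BODIPY-GDP; the signal is followed at 480/540 nm at 5-min intervals over 30 min, after 5 min at room temperature. Reactions contain 100 nM EPAC1, 250 nM RAP1B-BODIPY-GDP and 50 uM GDP; results are normalized to ATA and DMSO.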
# [2] = molecular target: Rap guanine nucleotide exchange factor 3 (Homo sapiens) (UniProt O95398); test: Confirmatory qHTS for agonist of cAMP-regulated guanine nucleotide exchange factor 3 (EPAC1) (AID 1645881); details: EPAC1 Rap1B BODIPY-GDP exchange fluorescence; series mostly up to 154 µM;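 also: EPAC1 catalysed release of BODIPY-GDP from Rap1B seen as fluorescence loss; nearly all actives have a fitted effect of over 75% in size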
# [3] = molecular target: Rap guanine nucleotide exchange factor 4 (Homo sapiens) (UniProt Q8WZA2); test: Confirmatory qHTS for agonist of cAMP-regulated guanine nucleotide exchange factor 4 (EPAC2) (AID 1645884); details: EPAC2 GEF activity, Rap1B-BODIPY-GDP fluorescence; series mostly up to 154 µM;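 also: nucleotide exchange releases bodipy-GDP from Rap1 and this lowers its fluorescence; nearly all actives have a fitted effect of over 65% in size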
# Sequence of Rap guanine nucleotide exchange factor 4 (Homo sapiens) (Q8WZA2 whole entry, looked up): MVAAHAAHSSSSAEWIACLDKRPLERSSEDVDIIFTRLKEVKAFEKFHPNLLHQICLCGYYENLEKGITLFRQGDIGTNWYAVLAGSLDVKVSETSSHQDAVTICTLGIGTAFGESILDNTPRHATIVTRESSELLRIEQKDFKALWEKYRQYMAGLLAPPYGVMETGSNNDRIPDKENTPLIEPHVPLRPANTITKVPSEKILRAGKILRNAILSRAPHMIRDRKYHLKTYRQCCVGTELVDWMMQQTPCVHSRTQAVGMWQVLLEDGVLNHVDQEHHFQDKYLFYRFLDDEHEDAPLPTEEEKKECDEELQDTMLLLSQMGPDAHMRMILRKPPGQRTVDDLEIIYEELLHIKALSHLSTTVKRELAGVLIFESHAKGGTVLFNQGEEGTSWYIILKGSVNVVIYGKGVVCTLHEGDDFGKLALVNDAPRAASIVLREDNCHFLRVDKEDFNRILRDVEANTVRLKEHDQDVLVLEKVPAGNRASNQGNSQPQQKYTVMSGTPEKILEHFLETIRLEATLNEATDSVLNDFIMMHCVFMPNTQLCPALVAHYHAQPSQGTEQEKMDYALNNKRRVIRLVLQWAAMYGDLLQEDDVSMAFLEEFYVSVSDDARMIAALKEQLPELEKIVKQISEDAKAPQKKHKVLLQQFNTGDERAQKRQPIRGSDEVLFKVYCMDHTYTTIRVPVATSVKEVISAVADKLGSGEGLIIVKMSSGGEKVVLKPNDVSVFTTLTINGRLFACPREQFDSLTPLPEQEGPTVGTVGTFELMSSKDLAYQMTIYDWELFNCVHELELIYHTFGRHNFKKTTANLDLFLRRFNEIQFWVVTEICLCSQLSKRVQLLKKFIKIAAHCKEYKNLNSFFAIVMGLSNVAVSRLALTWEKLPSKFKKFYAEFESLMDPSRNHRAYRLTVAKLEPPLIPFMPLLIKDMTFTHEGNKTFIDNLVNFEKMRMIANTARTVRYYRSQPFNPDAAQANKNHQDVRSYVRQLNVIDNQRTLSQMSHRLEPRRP
# [4] = molecular target: Rap guanine nucleotide exchange factor 3 (Homo sapiens) (UniProt O95398); test: Counterscreen qHTS for antagonist of cAMP-regulated guanine nucleotide exchange factor 3 (EPAC1) (AID 1645888); details: Rap1B-BODIPY-GDP nucleotide exchange, fluorescence; series mostly up to 154 µM
# Outline: (§1)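 Rap1B–BODIPY-GDP (250 nM) with 50 uM GDP; compounds pin-transferred to 9.74 nM–152 uM final (activator) or from 7.32 nM upwards (inhibitor). Fluorescence Ex/Em 480/540 nm read at 5 and 30 min, then after adding cAMP or buffer, at room temperature.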
# [5] = molecular target: Rap guanine nucleotide exchange factor 3 (Homo sapiens) (UniProt O95398); test: Counterscreen qHTS for agonist of cAMP-regulated guanine nucleotide exchange factor 3 (EPAC1) (AID 1645889); details: EPAC1 Rap1B-BODIPY-GDP exchange, fluorescence; series mostly up to 154 µM; also: nearly all actives have a fitted effect of over 40% in size
# Outline: as §1
# [6] = AP1 Signaling Pathway (AID 357; active = well fitted curve in either direction with a large enough effect, not every such curve was filed as active); details: ME-180 AP-1-bla reporter, EGF-induced, beta-lactamase ratio, 5 h; at 7.69 µM (top of the series) unless noted
# Outline: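 ME-180 cells with beta-lactamase reporter under AP-1 response element, stimulated with EC50 EGF; compounds tested in titration series, 5 h at 37 °C. CCF4 substrate added 2.5 h at room temperature; 460/530 nm emission ratio gave %activity and AC50.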
# [7] = NFAT Signaling Pathway (AID 444; active = well fitted curve in either direction with a large enough effect, not every such curve was filed as active;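 also: carbachol stimulus at about its EC50 of 1 µM final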); details: Jurkat NFAT-bla M1, carbachol, beta-lactamase ratio, 5 h; at 7.69 µM (top of the series) unless noted
# Outline: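 Jurkat cells with NFAT-driven β-lactamase reporter and co-expressed M1 receptor, stimulated with carbachol (final 1 uM, ~EC50), compound titration, 5 h at 37 °C. CCF4 loaded 1 h at RT; 460/530 nm ratio gave %activity and AC50.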
# [8] = Stat Signaling Pathway (AID 446; active = well fitted curve in either direction with a large enough effect, not every such curve was filed as active;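 also: ME-180 cervical cancer cells given 40 pM IL-6 alongside compound; SIE-controlled beta-lactamase reporter measured as 460/530 nm FRET emission ratio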); details: ME-180 (cervical carcinoma) SIE beta-lactamase reporter, IL-6 stimulated, 5 h; series mostly up to 7.69 µM
# Outline: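 Compound effects on IL-6-induced STAT reporter activity were measured in ME-180 cells. After overnight culture, cells were co-treated with 40 pM IL-6 for 5 hrs before beta-lactamase substrate loading at room temperature.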
smiles,measurement,setting,value
O=S(=O)(c1ccc(Cl)cc1Br)N1CCCCC1,Potency,[1],inactive
same,Potency,[2],inactive
same,activation,[3],"12.1% [at 17.1 µM, percent relative to cAMP agonist control]"
same,"activity change, negative = inhibition",[4],-6.37% [at 30.8 µM]
same,activation,[5],10.6% [at 30.8 µM]
O=C(CCCN1C(=O)/C(=C/c2ccccc2)SC1=S)Nc1ccccc1O,Potency,[1],inactive
same,Potency,[2],inactive
same,Potency,[3],inactive
same,Potency,[4],inactive
same,Potency,[5],inactive
CCCC(=O)NCCCc1nc2ccccc2n1C,Potency,[1],inactive
same,Potency,[2],inactive
same,Potency,[3],inactive
same,Potency,[4],inactive
same,Potency,[5],inactive
CCC(NC(=O)Nc1ncccc1C)(C(F)(F)F)C(F)(F)F,"activity change, negative = inhibition",[6],11.9% [at 17.2 µM]
same,"activity change, negative = inhibition",[7],-12% [at 17.2 µM]
same,outcome,[8],inactive
same,Potency,[1],inactive
same,Potency,[2],inactive
same,Potency,[3],inactive
same,Potency,[4],inactive
same,Potency,[5],inactive
O=C1C(=Cc2ccccc2Cl)CCc2ccccc21,Potency,[1],inactive
same,Potency,[2],inactive
same,Potency,[3],inactive
same,Potency,[4],inactive
same,Potency,[5],inactive
O=C(c1ccccc1)C(c1ccccc1)c1ccccc1,Potency,[1],inactive
same,Potency,[2],inactive
same,activation,[3],"0.697% [at 17.1 µM, percent relative to cAMP agonist control]"
same,"activity change, negative = inhibition",[4],2.63% [at 30.8 µM]
same,activation,[5],12.8% [at 30.8 µM]
Cc1ccc(S(=O)(=O)Nc2ccc3ccccc3c2[N+](=O)[O-])cc1,Potency,[1],75.7 µM (active)
same,Potency,[2],inactive
same,Potency,[3],inactive
same,Potency,[4],inactive
same,Potency,[5],inactive
COc1cc(/C=C(\C#N)c2nc3ccccc3s2)cc([N+](=O)[O-])c1O,Potency,[1],16.9 µM (active)
same,Potency,[2],inactive
same,Potency,[3],inactive
same,Potency,[4],inactive
same,Potency,[5],inactive
CCCCCN(C(=O)CCC(=O)OCC(=O)N1CCC(C)CC1)c1c(N)n(CCCC)c(=O)[nH]c1=O,Potency,[1],inactive
same,Potency,[2],inactive
same,Potency,[3],inactive
same,Potency,[4],inactive
same,Potency,[5],inactive
CCOc1ccc(C(=O)NCC(=O)Nc2ncccc2C)cc1OCC,Potency,[1],inactive
same,Potency,[2],inactive
same,Potency,[3],inactive
same,Potency,[4],inactive
same,Potency,[5],inactive
CCC1SC2=NC(C)=C(C(=O)OC)C(c3cccs3)N2C1=O (stereo not drawn),Potency,[1],inactive
same,Potency,[2],inactive
same,activation,[3],"-2.13% [at 17.1 µM, percent relative to cAMP agonist control]"
same,"activity change, negative = inhibition",[4],-9.77% [at 30.8 µM]
same,activation,[5],5.87% [at 30.8 µM]
COc1cc(SC)ccc1C(=O)Nc1c(C)cccc1C,Potency,[1],inactive
same,Potency,[2],inactive
same,activation,[3],"-7.76% [at 17.1 µM, percent relative to cAMP agonist control]"
same,"activity change, negative = inhibition",[4],-15.6% [at 30.8 µM]
same,activation,[5],6.15% [at 30.8 µM]
COc1cc2c(cc1OC)C(COc1ccc(F)cc1)N(C(C)=O)CC2 (stereo not drawn),Potency,[1],inactive
same,Potency,[2],inactive
same,Potency,[3],inactive
same,Potency,[4],inactive
same,Potency,[5],inactive
COc1cc(/C=C2\SC(=S)N(NC(=O)c3ccc(O)cc3)C2=O)ccc1O,Potency,[1],75.7 µM (active)
same,Potency,[2],inactive
same,Potency,[3],inactive
same,Potency,[4],inactive
same,Potency,[5],inactive
Cn1c(=O)c2c(nc(NCCc3ccccc3)n2CC(=O)NCCc2ccccc2)n(C)c1=O,Potency,[1],inactive
same,Potency,[2],inactive
same,Potency,[3],inactive
same,Potency,[5],inactive
N=c1c(S(=O)(=O)c2ccc(Br)cc2)cc2c(=O)n3ccccc3nc2n1C1CCCC1,Potency,[1],inactive
same,Potency,[2],inactive
same,Potency,[3],inactive
same,Potency,[5],inactive
COC(=O)/N=C(/Cc1ccc(OC)cc1)c1ccc(OC)cc1,Potency,[1],inactive
same,Potency,[2],inactive
same,Potency,[3],inactive
same,Potency,[5],inactive
COc1ccc(NS(=O)(=O)c2cc(N)ccc2N2CCCCC2)cc1,Potency,[1],inactive
same,Potency,[2],inactive
same,Potency,[3],inactive
same,Potency,[5],inactive
Cc1ccc(C(=O)C=Cc2ccc3c(c2)OCO3)c(C)c1,Potency,[1],inactive
same,Potency,[2],inactive
same,activation,[3],"-0.688% [at 17.1 µM, percent relative to cAMP agonist control]"
same,activation,[5],12.3% [at 30.8 µM]
